The whole screen tested about 1,400 compounds, of which about 30 (2%) were called active. Another 15% or so got no clear call; they are omitted. Calls follow the shape of the dose curve; as a rule, active = well fitted inhibition curve with a large enough effect; inconclusive = small, poorly fitted or top-dose-only effect; inactive = flat fitted curve, though single readings scatter. The list comes from a sample in which actives are over-represented; it also holds similar structures and randomly drawn compounds. Entries that show only a call come without a potency.
Potency is read from the fitted curve at half-maximal effect.

The nature of this experiment: Firefly Luciferase Counterscreen for Inhibitors of ATXN expression. Particulars: luminescence; series mostly up to 57.5 µM. The source says: University of Utah School of Medicine, Salt Lake City, Utah
Spinocerebellar ataxia type 2 (SCA2) is a multisystem neurodegenerative disease caused by a dominantly acting mutation leading to expansion of a polyQ domain in the ataxin-2 protein (ATXN2). SCA2 patients develop progressive ataxia and later lose function in other neuronal systems. Prominent parkinsonian signs develop in some patients. Like many neurodegenerative disorders, no symptomatic or disease-modifying treatments are known.
The primary objective of the proposed research is to identify compounds inhibiting ATXN2 expression and to test them for efficacy in SCA2 mouse models. We have developed a cell-based assay paired with an in vivo mouse model using identical luciferase expression constructs. This approach takes advantage of an ATXN2-luciferase transgene, with the luciferase gene flanked by the upstream and downstream portions of the ATXN2 gene. Here we describe a 5-7 dose quantitative high thoroughput screen (qHTS) for compounds lowering ATXN2 expression. We screened the NIH Molecular Libraries Small Molecule Repository (MLSMR) and NCGC's mechanistically annotated (MIPE) and drug repurposing (NPC) collections of compounds for lowering expression of an ATXN2-luciferase reporter in HEK-293 cells. The assay is a multiplexed cell viability assay to ensure target reduction in the absence of cytotoxicity. Secondary qHTS assays included a CMV-luciferase reporter expressed in HEK-293 cells as well as a biochemical assay using recombinant luciferase to detect inhibitors of the reporter enzyme. Compounds that inhibit ATXN2 expression but is not cytotoxic were selected for confirmatory and secondary screens.
PROTOCOL TABLE (as described by Inglese J, Shamu CE and Guy RK. 2007)
SEQUENCE No. (e.g., 1, 2, 3, etc.); […] (e.g., Cells, Incubation, Reagent, etc.); VALUE; DESCRIPTION.
2; Compounds; 23 nL; Kalypsis pintool (Wako USA) equipped with a 1536-well pin head.
3; Enzyme; 1 uL; recombinant firefly luciferase (prepared in 50 mM Tris HCl pH7.5, 10 mM MgCl2, 0.05% BSA, 0.01% Tween20) at final concentration of 10 nM. Wells containing buffer only were used as control (set as 100% inhibition when normalizing data).
4; Incubation; 10 min; room temperature.
5; Detection; Luminescence; Viewlux plate reader (PerkinElmer).
NOTES (numbers refer to Sequence numbers above)
1. Luciferase substrate is added to 1536 well, Greiner white assay plate. Evaporation was prevented by covering assay plates with metal lids containing holes to allow gas diffusion.
2. Compounds were added in a dose response manner with the final concentrations of 57, 11.4, 2.28, 0.46, 0.091, 0.018, 0.0037 uM. Vehicle-only plates, with DMSO being pin-transferred to columns 5-48, were inserted uniformly at the beginning and the end of each library to monitor and record any shifts in assay performance.
3. Recombinant firefly luciferase (10 nM final concentration) is added to the assay plate.
5. End-point luminescence is then measured on the Viewlux (PerkinElmer) imager equipped with a clear emission filter using a 2 sec exposure.
Inglese J, Shamu CE and Guy RK, Reporting data from high throughput screening of small molecule libraries, Nature Chemical Biology, 2007, 3(8): 438-441. doi.org/10.1038/nchembio0807-438.
(Counterscreens check selectivity or assay interference.)
As for `COc1ccc(NC(=O)c2cc(-c3cc(Cl)ccc3OC)n[nH]2)cc1OC`, the Potency result is “inactive”.

Regarding `CC(C)Nc1nc(NCCOc2ccccc2)c2sccc2n1`, the Potency entry is “inactive”. As to `O=C(CN1CCCC1)N/N=C/c1c(O)ccc2ccccc12`, the Potency result was “inactive”. Take `O=C(NNCc1ccccc1)c1ccccc1`: the Potency was 10 µM (active). Consider `COc1ccc2oc(/C=C/N(C)C)c(C(=O)c3ccc(Cl)cc3)c2c1`, for which the Potency result is “inactive”. For `CCN1CCN(C(c2ccc(C(F)(F)F)cc2)c2ccc3cccnc3c2O)CC1` (stereo unspecified), the Potency entry was “inactive”.

Consider `CC(=O)Oc1ccc(C23c4ccccc4C2(OC(C)=O)c2cc(OC(C)=O)ccc23)cc1` (stereo unspecified), for which the Potency result is “inactive”.

On to `CCc1ccc(NC(=O)COc2ccc(/C=C(/C#N)c3nc4ccccc4[nH]3)cc2OC)cc1`, for which the Potency result is “inactive”. Consider `CC[C@H]1CN2CCc3cc(OC)c(OC)cc3C2C[C@@H]1C[C@H]1NCCc2cc(OC)c(OC)cc21` (stereo partly specified), for which the Potency entry is “inactive”. On to `COc1ccc(-c2csc(NC(=O)C3CCN(c4ncnc5sc(C)c(C)c45)CC3)n2)cc1OC`, for which the Potency entry was “inactive”.

For the compound `CC(=O)Nc1cccc(-c2ccnc3c2CC(C)(C(=O)Nc2cccc(Oc4ccccc4)c2)O3)c1` (stereo unspecified), the Potency entry was “inactive”.

As for `CSCc1nnc(NC(=O)c2ccc(S(=O)(=O)N3CCCCC3C)cc2)o1` (stereo unspecified), the Potency entry is “inactive”. As to `CCN1C(=O)/C(=C/c2nc3ccccc3c(=O)n2-c2ccccc2)c2ccccc21`, the Potency result is “inactive”. Consider `CC(C)[C@H](NC(=O)c1ccc(C(C)(C)C)cc1)C(=O)N1CCN(Cc2ccc3c(c2)OCO3)CC1`, for which the Potency entry was “inactive”. For the compound `CN1CCCC1CCOC(C)(c1ccccc1)c1ccc(Cl)cc1` (stereo unspecified), the Potency entry was “inactive”. On to `COc1ccc(Nc2c3ccccc3nc3ccccc23)cc1`, for which the Potency result was “inactive”. `COC(=O)c1c(NC(=O)c2ccc([N+](=O)[O-])o2)sc2c1CCN(C(C)C)C2`: the Potency result was “inactive”. Regarding `CN1CCC(NC(=O)c2cc(-c3cccc(Br)c3)nc3ccccc23)CC1`, the Potency entry was “inactive”.

With `COc1ccc(CC(N)c2csc(NC(=O)c3ccccc3OC)n2)cc1` (stereo unspecified), the Potency result was “inactive”.

On to `CC(Oc1ccc(F)cc1)C(=O)Nc1nc(-c2ccccn2)cs1` (stereo unspecified), for which the Potency result was “inactive”. Regarding `C(=N\Nc1ccc2nncn2n1)/c1ccccn1`, the Potency result was “inactive”.

As to `Cc1nc2c(OCc3cccc(Cl)c3)cccn2c1N(C)Cc1cccs1`, the Potency result is “inactive”.

With `COC(=O)Cc1ccc(NC(=S)N2CCN(c3cc(Cl)ccc3C)CC2)cc1`, the Potency result was “inactive”. Turning to `O=C(Nc1ccc(OC(F)(F)F)cc1)N1CCN(c2ccnc3cc(Cl)ccc23)CC1`, the Potency result was “inactive”. For `COc1cc(OC)cc(-c2cc3nc(C)c(CCC(=O)O)c(C)n3n2)c1` the value was 12.6 µM (active); for `COc1ccc(-c2oc3c(OC)c(OC)c(OC)c(O)c3c(=O)c2OC)cc1OC`, “inactive”.

With `Cc1cc(C(=O)N/N=C/c2cc(Br)cc(Br)c2OC(=O)c2cccc(F)c2)n[nH]1`, the Potency entry was “inactive”. Turning to `COc1ccc(C(=O)Nn2c(SCC(=O)c3ccccc3)nc3ccccc3c2=O)cc1`, the Potency is 7.08 µM (active). For `CCOc1ccc(-n2c(-c3ccccc3)c[n+]3c2CCCCC3)cc1`, the Potency entry was “inactive”. With `COc1cc(/C=C(/C#N)C(=O)NCCc2c[nH]c3ccccc23)ccc1OCc1ccccc1F`, the Potency entry was “inactive”. Consider `CCCCOc1ccc(C(=O)NNC(=S)NC(=O)CC)cc1`, for which the Potency result is “inactive”.

Values taken from PubChem BioAssay AID1745846 (National Center for Advancing Translational Sciences (NCATS), 2022).
